Laboratory results: PubChem BioAssay (EPA / NIEHS)
Where a structure was tested more than once in an assay, its records may differ in their call. The source made the active and inactive calls. The calls were made as follows: active = hit-call score of the fitted dose curve at least 0.9, where 1 is the maximum; inactive = score below 0.9.

read-out: Cyclin D1 (CCND1), CCND1 (gene 595); test: LTEA_HepaRG_CCND1: Life Technologies and Expression Analysis (LTEA) Assay for Cyclin D1 (CCND1) using HepaRG (AID 2283451); conditions: mRNA level, 48 h; actives raise or lower the signal;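 as to AC50: TaqMan qRT-PCR transcript level normalised to ACTB GAPDH and POLR2A housekeeping genes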
Protocol: LTEA_HepaRG is a cell based, multiplexed-readout assay that uses HepaRG, a human liver cell line, with measurements taken at 48 hours after chemical dosing on a 96-well plate.LTEA_HepaRG_CCND1 is one of 102 assay component(s) measured in the LTEA HepaRG cell culture assay. It is a marker of Cell proliferation, survival, death.Data from the assay component LTEA_HepaRG_CCND1 was analyzed into 1 endpoint. This assay endpoint, LTEA_HepaRG_CCND1, was analyzed with bidirectional fitting relative to DMSO as the negative control and baseline of activity. Using a type of inducible reporter, measures of mRNA induction for gain or loss-of-signal activity can be used to understand regulation of transcription factor activity. To generalize the intended target to other relatable targets, this assay endpoint is annotated to the cell cycle intended target family, where the subfamily is Cell proliferation, survival, death.
A total of 1060 chemcials from the ToxCast library were tested in eight-point concentration-response experiments. Cell culture and cytotoxicity assays were conducted at Thermo Fisher Scientific's Custom Services facility (Madison, WI). A single lot of human HepaRG cells (Thermo Fisher Scientific, Frederick, MD) was used for the cell culture experiments. 96-well format collagen type I coated plates of human HepaRG cells were prepared using established methods. Briefly, cryopreserved HepaRG cells were thawed, plated at a density of approximately 100,000 cells/well in HepaRG Thaw, Plate, and General Purpose media (HPRG770, Thermo Fisher Scientific), and incubated for 48 hours. 0.5% DMSO was selected as vehicle control to balance the requisite need of DMSO in HepaRG cultures to maintain differentiation (for example, baseline metabolism, proportions of hepatocytes vs. cholangiocytes), while enabling further hepatic receptor pathway activation (for example, PXR and CAR) in response to chemical exposure. 48 hours after plating, the culture medium was replaced with HepaRG Serum-Free Incudtion Media. Cells were exposed to each test chemical in duplicate and maintained in CO2 incubators for another 48 hours. Chemical plates were thawed to room temperature and 200x concentrations of treatment groups were prepared. 8-point conentration-reponse curves were made with the highest exposure at 100 uM, followed by half-log dilutions, all in 0.5% DMSO. Each test plate contained variouse controls, induction positive controls (1mM phenobarbital), cytotoxicity positive controls ([…] aflatoxin B1), vehicle controls (0.5% DMSO), and total lysis controls (0.5% DMSO). Cell morphology images were taken using an Essen IncuCyte FLR automated microscope, with six 96-well plates imaged in about 24 minutes. Images were captured and exported and JPEG files. Spent culture media was transfered to black-well plates for the LDH assay, and remaining media was sorted at -80 C for later use. Cells were treated with RLT buffer and frozen until shipped for gene expression analysis. Total RNA was isolated from the cell suspension in 75 uL of Buffer RLT (Qiagen, Germantown, MD 20874) by Quintiles/Expression Analysis (Durham, NC) using a custom isolation procedure. Total RNA from each plate well was transferred to a preamplification plate. Fluidigm's 96.96 Dynamic ArrayTM (Fluidigm, Amsterdam, the Netherlands) technology was used for gene expression analyses by quantitative reverse transcription polymerase chain reaction (qRT-PCR, performed by Quintiles/Expression Analysis, Durham, NC)89. Standard TaqManTM Assays (Applied Biosystems/ThermoFisher Scientific, Foster City, CA) were used to assess the expression of 93 genes selected based on their selectivity and sensitivity to important hepatic receptors known to be modulated by environmental chemicals; importance in human hepatocyte functionality; and hepatotoxicity. […]

SMILES	outcome	AC50
CC[C@H](C)[C@H]1O[C@]2(C=C[C@@H]1C)C[C@@H]1C[C@@H](C/C=C(\C)[C@@H](O[C@H]3C[C@H](OC)[C@@H](O[C@H]4C[C@H](OC)[C@@H](O)[C@H](C)O4)[C@H](C)O3)[C@@H](C)/C=C/C=C3\CO[C@@H]4[C@H](O)C(C)=C[C@@H](C(=O)O1)[C@]34O)O2 (tested in a mixture with another compound)	inactive	
CC1(C)C(C=C(Cl)Cl)C1C(=O)OC(C#N)c1ccc(F)c(Oc2ccccc2)c1 (stereo not given)	inactive	
CCCN(CCC)c1c([N+](=O)[O-])cc(C(F)(F)F)cc1[N+](=O)[O-]	inactive	
CC(C)N(C(=O)COc1nnc(C(F)(F)F)s1)c1ccc(F)cc1	inactive	
CCOCN(C(=O)CCl)c1c(C)cccc1CC	inactive	
Oc1cc(Cl)ccc1Oc1ccc(Cl)cc1Cl	inactive	85.2 µM (active)
CCC(C)(C)C(=O)OC1=C(c2ccc(Cl)cc2Cl)C(=O)OC12CCCCC2	inactive	
CC(C)(C)C(O)/C(=C\c1ccc(Cl)cc1Cl)n1cncn1 (stereo not given)		82.5 µM (active)
Cc1[nH]c(=O)n(C(C)(C)C)c(=O)c1Cl	inactive	
O=C(Nc1ccccc1)Nc1cnns1		74.7 µM (active)
O=C(O)C(F)(F)C(F)(F)C(F)(F)C(F)(F)C(F)(F)C(F)(F)C(F)(F)F	inactive	
O=S1OCC2C(CO1)C1(Cl)C(Cl)=C(Cl)C2(Cl)C1(Cl)Cl (stereo not given)	inactive	
CCOC1Oc2ccc(OS(C)(=O)=O)cc2C1(C)C (stereo not given)		76.1 µM (active)
CNC(=O)Oc1ccccc1OC(C)C	inactive	
CCN(CC)C(=O)SCc1ccc(Cl)cc1	inactive	
CC1(c2ccc(Oc3ccccc3)cc2)OC(=O)N(Nc2ccccc2)C1=O (stereo not given)	inactive	
O=[N+]([O-])/N=C1\NCCN1Cc1ccc(Cl)nc1	inactive	
O=C(O)COc1ccc(Cl)cc1Cl	inactive	
CC(C)OC(=O)Nc1cccc(Cl)c1	inactive	

SMILES	outcome	AC50
C[C@H]1[C@H](c2ccc(Cl)cc2)SC(=O)N1C(=O)NC1CCCCC1	inactive	
CNC(=O)/C=C(\C)OP(=O)(OC)OC	inactive	
O=C(O)CCCOc1ccc(Cl)cc1Cl	inactive	
CNC(=O)CSP(=S)(OC)OC	inactive	
Oc1ccc(Cl)cc1Cc1ccccc1	inactive	50.5 µM (active)
N#CN	inactive	
COP(=O)(OC)OC=C(Cl)Cl	inactive	
O=C(NC(=O)c1c(F)cccc1F)Nc1ccc(OC(F)(F)C(F)OC(F)(F)F)c(Cl)c1 (stereo not given)	inactive	
C#CCN1C(=O)COc2cc(F)c(N3C(=O)C4=C(CCCC4)C3=O)cc21	inactive	
Clc1ccccc1-c1nnc(-c2ccccc2Cl)nn1	inactive	
COc1nn(CSP(=S)(OC)OC)c(=O)s1	inactive	
CNC(=O)Oc1cccc(N=CN(C)C)c1	inactive	
N#Cc1c(Cl)c(Cl)c(Cl)c(C#N)c1Cl		13.5 µM (active)
CCC(C)Nc1c([N+](=O)[O-])cc(C(C)(C)C)cc1[N+](=O)[O-] (stereo not given)	inactive	
OCCOc1ccccc1	inactive	
CN1CSC(=S)N(C)C1	inactive	
COP(=S)(OC)Oc1ccc(SC)c(C)c1	inactive	
CCC(C)(NC(=O)c1cc(Cl)c(C)c(Cl)c1)C(=O)CCl (stereo not given)		77.8 µM (active)
CC(C)(C)C(O)C(Oc1ccc(Cl)cc1)n1cncn1 (stereo not given)	inactive	
